This excerpt belongs to a sample that is enriched for hits.
Dicer processing – inhibitors of human Dicer processing of pre-microRNA; Q9UPY3; z-score at 25 µM; actives 6% (n = 47,000); cat-ELCCA pre-miR-21 Dicer processing, chemiluminescence; active compounds read high; in the data active = z-score above about 3, passing the limit was not always enough;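 also: higher signal means more uncleaved substrate so more Dicer inhibition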
Of the large screens only hits and unclear results are named; the others gave an inactive call.

Cc1ccc(O)c(C2=NN3C(C2)c2ccccc2OC3C(C)C)c1 (stereo not given)	none
COc1cc(CN2CCN(Cc3cccc4ccccc34)CC2)cc(OC)c1	Dicer processing 3.7
N#Cc1c(C(F)(F)F)cc(-c2ccccc2)nc1SCC(N)=O	none
CSc1ncc(-c2n[nH]c(=S)n2C)n1C	none
Cn1c2c(c(=O)[nH]c1=O)C(c1ccsc1)C1=C(N2)c2ccccc2C1=O (stereo not given)	none
CCOC(=O)/C(C)=N/Nc1ccccc1	none
Cc1ccc(-c2noc(-c3ccc(Oc4cc(Cl)cc(Cl)c4)o3)n2)cc1	none
CCCc1n(CC(O)COc2ccc(F)cc2)c2ccccc2[n+]1C (stereo not given)	Dicer processing 3.67
O=C1CSCN1Cc1cc(Cl)cc(Cl)c1	none
CC1CCc2c(sc3nnn(CC(=O)N4CCCC4)c(=O)c23)C1 (stereo not given)	none
CC(=O)n1cc(/C=C2/N=C(c3ccccc3)OC2=O)c2ccccc21	Dicer processing 3.04
COc1cc(-c2nc3ccccc3c(=O)o2)ccc1OC(C)=O	none
CCOC(=O)c1c(COc2ccccc2)oc2ccc(O)cc12	none
Cn1nc(C(F)(F)F)c(-c2ccc(Br)cc2)c1NC(=O)c1ccccc1	none
Cc1ccc2oc(-c3ccc(Br)cc3)cc(=O)c2c1	none
Cn1c(=O)c2c3nc4ccc([N+](=O)[O-])cc4cc3c(=O)n(C)c2n(C)c1=O	none
FC(F)(F)C1=CC(c2ccccc2)=NCCN1	Dicer processing 3.08
Cc1nc2ccccn2c1-c1csc(Nc2cccc(O)c2)n1	Dicer processing 6.5
COc1ccc(-c2cc(-c3nc4c5c(ncn4n3)CCC5)[nH]n2)cc1	none
Cc1cc2nccc(-c3ccc(Cl)cc3)n2n1	none
N/C(=N/OC(=O)Nc1cccc(C(F)(F)F)c1)C1COc2ccccc2O1 (stereo not given)	none
CCCc1n(CC(O)COc2cccc(OC)c2)c2ccccc2[n+]1C (stereo not given)	none
CC(C)(C)c1ccc(-c2nc3cc(NC(=O)c4ccc([N+](=O)[O-])o4)ccc3o2)cc1	none
CN(C)c1c(F)cc(C(=O)Nc2cc(C(F)(F)F)cc(C(F)(F)F)c2)cc1F	none
CCCN1C(=O)C2(/C(=C(/O)c3ccc(Cl)cc3)C(=O)C(=O)N2CCCN(C)C)c2ccccc21 (stereo not given)	none
CCC(CO)NCC(O)Cn1cnc2c1c(=O)n(C)c(=O)n2C (stereo not given)	none
NC(=O)CSc1nnc2n(Cc3ccccc3)c(=O)c3c(n12)-c1ccccc1CC31CCCCC1	none
CCCCCCCC/C=C\CCCCCCCC(=O)NCCc1ccc(O)c(O)c1	none
O=C1C(=O)N(CCCn2ccnc2)C(c2cccc(Br)c2)/C1=C(\O)c1ccc(F)cc1 (stereo not given)	none
Cc1ccc(S(=O)(=O)n2nc(C)cc2N)cc1	none
CC(C)(C)C(=O)Nc1cccc(C(F)(F)F)c1C(=O)O	none
Cc1nn(-c2ccccc2)nc1-c1n[nH]c(=S)n1-c1cccc(Cl)c1C	none
Cc1ccc(S(=O)(=O)Nc2cc(Cl)c3oc(=O)sc3c2)c(C)c1	Dicer processing 12
CCN(CC)c1ccc(Nc2nc(-c3ccccn3)cs2)cc1	none
O=C(CCc1ccc(O)cc1)NNC(=S)Nc1ccc(F)cc1	none
COc1ccc(/C=C/c2nc(-c3ccccc3O)n[nH]2)cc1	Dicer processing 26
COc1cc2c(cc1OC)C(c1sc3ccccc3c1Cl)=NCC2	none
COc1ccc(C2Nc3c(C)cccc3-c3cc(C)nn32)cc1OC (stereo not given)	none
O=C1c2oc3ccccc3c(=O)c2C(c2cccnc2)N1c1ccccn1 (stereo not given)	none
CCc1ccc(NS(C)(=O)=O)cc1	none
COC(=O)c1ccc(S(=O)(=O)N2CCCCCC2)n1C	none
Cc1nnsc1C(=O)NN(C)c1cnc2ccccc2n1	none
CSc1sc(C(=O)O)c2c1C(=O)CC(C)(C)C2	none
COC(=O)C1=C(C)NC2=C(C(=O)CC(c3ccccc3)C2)C1c1ccccc1Cl (stereo not given)	none
Cc1ccccc1CN1C(=O)C(O)(CC(=O)c2cccnc2)c2cc(Cl)ccc21 (stereo not given)	none
O=C(O)CCCNc1ncnc2ccccc12	none
Cn1c(-c2ccc(Br)cc2)cnc1NCc1ccc(F)cc1	Dicer processing 3.12
O=C1CCCc2c1ccc1c3c(ccc21)C(=O)CCC3	none
Cc1ccc2oc3c(c(=O)c2c1)C(c1ccccc1F)N(Cc1ccc2c(c1)OCO2)C3=O (stereo not given)	none
COc1ccc(Br)cc1C1C(C#N)=C(N)Oc2cc(O)ccc21 (stereo not given)	none
CCOC(=O)c1cnc(C(F)(F)F)nc1NNC(=O)c1ccc(Cl)cc1	Dicer processing 3.2
C=CC(C)N1C(=O)c2ccccc2C1=O (stereo not given)	none
C=CCNC(=O)C(=O)NCCc1c[nH]c2ccccc12	Dicer processing 3.7
O=C(Cn1c(-c2cncs2)nc2ccccc21)Nc1ccccc1Cl	none
O=C(CSc1nc(-c2cccs2)cc(C(F)(F)F)n1)NCc1ccncc1	none
CN(C)CCCN1C(=O)C(O)=C(C(=O)c2ccco2)C1c1ccccc1 (stereo not given)	none
Cc1cc([N+](=O)[O-])nn1CC(=O)Nc1ccccn1	none
O=c1oc2c(Cl)cc(NS(=O)(=O)c3ccccc3)cc2s1	Dicer processing 11
N/C(COc1c(Cl)cccc1Cl)=N\O	none
Nc1nnc(SCc2ccccc2Cl)s1	Dicer processing 11.1
O=c1[nH]nc(Sc2ncc([N+](=O)[O-])s2)n1Cc1ccccc1	none
CCc1nc(SCC(=O)c2ccc(O)c(O)c2)n[nH]1	none
O=C(Cn1nnc2sc3c(c2c1=O)CCCC3)Nc1ccccc1	none
CCN(CC)c1ccc(Nc2nc(-c3c(C)nc4ncccn34)cs2)cc1	Dicer processing 4.07
CCn1cc(C(=O)O)c(=O)c2cc3c(cc21)OCO3	none
CC1=C(C(=O)OCCc2ccccc2)C(c2ccsc2)C2=C(CCCC2=O)N1 (stereo not given)	Dicer processing 3.75
O=c1oc(-c2ccco2)nc2cc(Cl)ccc12	none
Cc1cc(NC(=O)c2ccc(Cl)cc2Cl)n(C(C)(C)C)n1	none
NNC(=S)Nc1ccccc1Cl	none
OCC(CO)(CO)NC(=S)Nc1ccc(F)c(Cl)c1	none
O=C(Cc1c(F)cccc1Cl)NC(=O)Nc1ccc(F)c(Cl)c1	Dicer processing 3.9
CC(C)(C)c1csc(NNC(=O)c2ccc(Cl)cc2)n1	none
COC(=O)c1cscc1NC(=O)c1nccnc1C(=O)O	none
c1cc(CN2CCN(Cc3ccncc3)CC2)ccn1	none
C#CC(C)(C)N1CN=C(SC)NC1	none
CC1=C(C(=O)OCCOc2ccccc2)C(c2coc3ccccc3c2=O)C2=C(CC(C)(C)CC2=O)N1 (stereo not given)	Dicer processing 3.41
O=C(O)CNc1ncnc2ccccc12	Dicer processing 3.6
COc1ccc(N2C(=O)CSC2=O)cc1	none
CCOC(=O)c1ccc(N)cc1	none
CSc1nc2nccc(NC(=O)c3cccc(C)c3)n2n1	none
O=C(CC1(O)C(=O)Nc2ccccc21)c1cccc2ccccc12 (stereo not given)	Dicer processing 5.18
Cc1cc(O)c(C(C)C)cc1NC(=O)c1cc(C(C)(C)C)oc1C	none
COCc1cc(C)nc2sc(C(=O)OC)c(N)c12	none
O=S(=O)(Nc1ccccc1N1CCCCC1)c1ccc(C(F)(F)F)cc1	Dicer processing 3.3
Cn1c(SCC(=O)c2ccc(Br)cc2)nnc1-c1ccccc1	none
Cn1c(=O)c2c(nc(N3CCCC3)n2Cc2ccc(Cl)c(Cl)c2)n(C)c1=O	none
Cn1nccc1NC(=S)Nc1ccc(Cl)cc1	Dicer processing 4.01
CCC(C)NC(=O)c1c(OC)ccc([N+](=O)[O-])c1OC (stereo not given)	none
O=[N+]([O-])c1c(Sc2ccc(Cl)cc2)sc(Sc2ccc(Cl)cc2)c1[N+](=O)[O-]	none
Cc1c(S(=O)(=O)Nc2ccc3[nH]ccc3c2)sc2ccc(Cl)cc12	Dicer processing 3.5
CN(C)CCN(Cc1ccccc1)C(=O)C(C(=O)c1ccc(F)cc1)n1ccccc1=O (stereo not given)	none
CN1CN=C2SC(CO)(CO)C(=O)N2C1	none
CC1=C(C(=O)OCCc2ccccc2)C(c2ccc(Br)cc2)C2=C(CCCC2=O)N1 (stereo not given)	none
COc1ccc(O)c(C(=O)C2c3ccccc3C(=O)N2c2ccc(C)cc2)c1 (stereo not given)	Dicer processing 7.95
CCCOC(=O)C1=C(C)NC2=C(C(=O)CC(C)(C)C2)C1c1ccc(Br)cc1 (stereo not given)	none
